Test results published in patent US20250354175, “ATTP MV4-DERIVED SITE-SPECIFIC RECOMBINATION AND ITS USE FOR INTEGRATION OF SEQUENCE OF INTEREST” (INSTITUT NATIONAL DE RECHERCHE POUR L'AGRICULTURE, …, published 2025).

Molecular target: T1, mv4Int (369 aa integrase) (Lactobacillus delbrueckii bacteriophage …)
T1 chain: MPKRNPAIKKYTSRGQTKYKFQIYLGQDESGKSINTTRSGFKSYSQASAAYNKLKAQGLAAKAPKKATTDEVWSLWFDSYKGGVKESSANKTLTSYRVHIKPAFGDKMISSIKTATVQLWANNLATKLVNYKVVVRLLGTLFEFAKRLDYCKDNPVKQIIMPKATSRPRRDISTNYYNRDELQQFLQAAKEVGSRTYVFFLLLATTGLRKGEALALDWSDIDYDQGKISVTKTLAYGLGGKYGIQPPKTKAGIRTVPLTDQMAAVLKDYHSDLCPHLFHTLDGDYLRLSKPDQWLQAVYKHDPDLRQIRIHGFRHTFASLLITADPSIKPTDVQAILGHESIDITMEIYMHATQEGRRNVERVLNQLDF
Test: cleavage_in_vitro; recombination with attP sharing same overlap
Conditions: tags: expressed from pET15b; label: Cy3; dsDNA, one strand shown

**Q.** For TCAAATAAGGTTTTCTCCTTAATAAGGTCAAATGGTATC, which binding signal is on record?
**A.** Its binding signal is 15 fold decrease vs WT.
